# Measured values from PubChem BioAssay (NCI).
# The panel holds about 79,000 compounds, 15% with a hit somewhere; the sample as a whole holds those more often. Calls of active or inactive are those of the source. Rule as the data show it: active = growth inhibition above about 70%; inactive = the rest.
# Experiment: NCI Yeast Anticancer Drug Screen. Data for the rad50 strain (AID 155);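 also: 0% = growth of vehicle-only cultures of the same strain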
# Details: S. cerevisiae rad50 strain growth inhibition; at 50.0 µM; active compounds read high
# Method in brief: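 Yeast carrying a defined DNA repair defect were exposed to test compounds, and growth was compared with vehicle-treated controls to give percent inhibition.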
row,Structure (SMILES),growth inhibition
1,NC1(P(=O)(O)O)CCCCC1,2.5% (inactive)
2,CC([NH-])C[NH-].CC([NH-])C[NH-].[Co].[NH2-].[NH2-] (configuration not stated),-10% (inactive)
3,Cc1cccc(-n2c(C)nc3ccccc3c2=O)c1C,-15.2% (inactive)
4,CN1CCOC(c2ccccc2)c2ccsc2CC1 (configuration not stated),17.2% (inactive)
5,Cc1cccc(C)c1N,10.3% (inactive)
6,O=C(Cc1cccc([N+](=O)[O-])c1)Nc1cccc(S(=O)(=O)F)c1,5.8% (inactive)
7,O=C1/C(=C\c2cc3ccccc3c3ccccc23)N2CCC1CC2,11.1% (inactive)
8,CCCCCC[C@@H](O)[C@@H]1C2=C(C[C@H]([C@H](O)[C@@H]3CC=CC(=O)O3)CC3=C(C(=O)OC3=O)[C@@H]1O)C(=O)OC2=O,20.6% (inactive)
9,CCCO[As](=O)(OCCC)OCCC,5.55% (inactive)
10,COc1ccc(C(=O)Cc2c(C(=O)c3ccccc3)c3ccccc3n2C(=O)c2ccccc2)cc1,-2.45% (inactive)
11,CC(N)Cc1ccc(Cl)cc1 (configuration not stated),14.5% (inactive)
12,CCC1CN2CCC3(C(=O)Nc4ccccc43)C2CC1/C(=C/OC)C(=O)OC (configuration not stated),-1.8% (inactive)
13,CCC[CH2][Sn]([CH2]C)([CH2]C)[CH2]C,40.4% (inactive)
14,C/C(=N\N(C)C)C(CN1CCCCC1)C(c1ccccc1)c1c(O)c2ccccc2oc1=O (configuration not stated),-1.35% (inactive)
15,CCCCCCCCCCCCCC[As](=O)(O)O,6.4% (inactive)
16,CN1CCC2=C(c3ccccc3)c3ccccc3C2C1 (configuration not stated),10.3% (inactive)
17,[CH3][Sn]1([CH3])[O]C(=O)c2ccccc2C(=O)[O]1,6.8% (inactive)
